Test results reported in PubChem BioAssay AID652072 (Broad Institute, 2013).
Inconclusive results are not listed. How the calls were made is not given here.

Test: caspase 3/7 activation in LOX IMVI melanoma cells, dose response, mechanism study for HRAS target identification, cell-based, luminescence, multiple timepoints, dry powder (AID 652072)
Details: caspase 3/7 luminescence, apoptosis; series mostly up to 35 µM; caspase 3/7 activation: at the top concentration

Caspase 3/7 activation, inactive:
CCC(=O)N(c1ccc(OC)c(Cl)c1)C(C(=O)NCCc1ccccc1)c1cccs1 (centres undefined) -0.966%
Cc1onc(C(=O)N2CCN(C(c3ccc(Cl)cc3)c3ccc(Cl)cc3)CC2)c1[N+](=O)[O-] 28%
Cc1onc(C(=O)N2CCN(C(c3ccc(Cl)cc3)c3ccc(OCCOCCOCCNC(=O)OC(C)(C)C)cc3)CC2)c1[N+](=O)[O-] (centres undefined) 10.7%
C#CCCCC(=O)NCCOCCOCCOc1ccc(N(C(=O)CCl)C(C(=O)NCCc2ccccc2)c2cccs2)cc1Cl (centres undefined) 15.5%
